Compound activity deposited in PubChem BioAssay by The Scripps Research Institute Molecular Screening Center.
ssDAF-12 act: activates DAF-12 receptor from parasite S. stercoralis; HEK293 ssDAF-12/GRIP1 lit1-tk-luc reporter, luminescence; % of 3 µM dafachronic acid response; activation, % at 6.8 µM; actives 1% (n = 370,000); AID 652126;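 active means activation above the mean over all tested compounds plus 3 SD, cut at about 0.9% in these data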;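 further: 0% = DMSO-only wells and 100% = 3 µM delta7-dafachronic acid wells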
hcDAF-12 act: H. contortus DAF-12 activation, primary screen; HEK293 hcDAF-12 lit1-tk-luc reporter, luminescence; 0% DMSO, 100% Δ7-dafachronic acid; activation, % at 6.8 µM; actives 1.4% (n = 370,000); AID 652067;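 active means activation above the mean of all tested compounds plus 3 SD, cut at about 5.5% in these data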;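 further: 100% = response to 3 µM Δ7-dafachronic acid high control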
SMARCA2 act: increases SMARCA2 function in MMTV reporter cells; actives 1% (n = 370,000); MG213 cells, MMTV-luciferase reporter, dexamethasone, overnight; AID 652017; activation, % at 9.1 µM; in the data active means activation above about 7.8%;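 further: 0% = vehicle wells and 100% = reference activator wells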
hgDAF-12 ag: hgDAF-12 agonism, primary luciferase screen; HEK293 GAL4-hgDAF12 UAS-luciferase reporter, agonist luminescence; normalized to butyrate control; activation, % at 6.8 µM; actives 1.8% (n = 370,000); AID 687014;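 active means activation above a cutoff set at the mean of all screened compounds plus 3 SD, cut at about 10% in these data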;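 further: 0% = DMSO wells and 100% = sodium butyrate wells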
DAX1 inh-1: blocks DAX1 repression of SF-1 activated StAR promoter; HEK293T StAR-luciferase reporter, SF-1/DAX-1 repression relief; inhibition, % at 6.8 µM; actives 1.1% (n = 370,000); AID 652010;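 active means inhibition above the mean over all tested compounds plus 3 SD, cut at about 3.6% in these data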;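 further: 0% = DAX-1 cells with DMSO and 100% = cells lacking DAX-1 with DMSO; higher inhibition means more luminescence from relief of DAX-1 repression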
DAX1 inh-2: NR0B1 (DAX1) inhibition | HEK293 Gal4-DAX1 luciferase reporter, luminescence | inhibition, % at 6.75 µM | actives 0.99% (n = 340,000);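 active means inhibition above the mean over all tested compounds plus 3 SD, cut at about 4.2% in these data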;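 further: 0% = DAX1-transfected cells with DMSO and 100% = empty-vector control cells with DMSO; inhibition shows as a rise in luminescence from relieved DAX1 repression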
Target sequence (P51843 207-470 limits assumed): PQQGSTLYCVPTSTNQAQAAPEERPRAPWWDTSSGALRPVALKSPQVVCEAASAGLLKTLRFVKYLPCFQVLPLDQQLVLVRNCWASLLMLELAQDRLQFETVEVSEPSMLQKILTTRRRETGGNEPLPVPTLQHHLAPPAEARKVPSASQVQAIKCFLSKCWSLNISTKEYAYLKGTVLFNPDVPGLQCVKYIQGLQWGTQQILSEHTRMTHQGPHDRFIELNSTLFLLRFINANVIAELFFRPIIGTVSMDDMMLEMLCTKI
Starred values were filed as active, the others as inactive; . = no result shown. Hits are enriched below; roughly 4.8% of the tested compounds scored in any of these assays.

SMILES | ssDAF-12 act | hcDAF-12 act | SMARCA2 act | hgDAF-12 ag | DAX1 inh-1 | DAX1 inh-2
O=C(/C=C/c1ccc2c(c1)OCO2)c1ccc[nH]1 | 0 | 3 | 8 | 11* | 2 | 3
CC(=O)Nc1nc(-c2ccc3c(c2)CCO3)cs1 | -1 | 2 | 2 | 11* | 0 | 0
NC(=O)c1c(N)[nH]c(C(=O)c2ccccc2)c1-c1ccccc1Cl | -1 | 0 | 1 | 0 | 1 | .
Cc1ccc(CNC(=O)Nc2cccc(C)c2)cc1 | -1 | 4 | 1 | 13* | 0 | -1
NS(=O)(=O)c1ccc(OCCCN2CCC(C(O)(c3ccccc3)c3ccccc3)CC2)cc1 | -2 | -2 | -1 | -2 | 0 | .
O=c1[nH]c2cc3c(cc2cc1CN(Cc1cccnc1)Cc1nnnn1Cc1ccco1)OCCO3 | -1 | -1 | 4 | 2 | 0 | 1
Cc1cc(N2CCCCCC2)nc(-c2ccccc2O)n1 | -1 | -1 | -2 | 2 | -1 | 0
CC(C)c1ccc(NC(=O)N(CCc2nc3ccccc3[nH]2)C2CCCC2)cc1 | 0.9* | 3 | 2 | 0 | 0 | 1
COC(=O)CSc1nc2cc3c(cc2cc1C)OCCO3 | -1 | -1 | -1 | 1 | 0 | -1
COCCNC(=O)c1cc(-c2cccc(OC)c2)on1 | 0 | 1 | 3 | 11* | 2 | 1
Cc1ccc(NC(=S)NNC(=O)CSc2nnc(SCc3cccc4ccccc34)s2)cc1 | -1 | -3 | -2 | 2 | 0 | .
O=C(Nc1ccccc1)Nc1ccccn1 | -1 | 3 | 5 | 5 | 2 | 1
c1nc(NCC2CCCC2)c2cc(-c3ccc4c(c3)OCO4)ccc2n1 | -1 | 3 | . | 2 | . | .
COc1ccc(-c2c(C)nc3c(-c4ccc(F)cc4)cnn3c2N)cc1 | 0 | 0 | 2 | 7 | 0 | 5.2*
NC(=O)c1ncn([C@@H]2O[C@H](C(=O)N[C@H](Cc3ccccc3)C(=O)O)[C@@H](O)[C@H]2O)n1 | -1 | 2 | -3 | -7 | 0 | .
COCc1cc(N2CCN(C(=O)OC(C)(C)C)C[C@H]2C)ccc1N1CCN(Cc2ccccc2)[C@H](C)C1 | -1 | -2 | -3 | 0 | -1 | .
COC(=O)[C@]12CCCCC=C1N(Cc1ccc(OC)cc1)C(=O)[C@@H]2CC(=O)NCCc1ccccc1OC | -1 | -2 | -2 | 2 | -1 | .
CCc1ccc(C(=O)NC2CCCCC2)s1 | 1 | 3 | 3 | 11* | 3 | 1
NC(=O)C1CCN(C(=O)c2ccc3nc(N4CCCCC4)sc3c2)CC1 | 0 | 1 | 2 | 7 | 1 | 5.2*
c1ccc2c(c1)Cn1nc(Cc3nc4c(s3)CCCC4)nc1-2 | -1 | 5.7* | 3 | 6 | 0 | 4.4*
C=CCn1c(SCC(=O)Nc2ccccc2OCC)nnc1-c1ccc(C(C)(C)C)cc1 | -1 | 0 | -5 | -2 | 0 | .
Nc1c(-c2cccs2)cnn1-c1nc(-c2ccc(Cl)cc2Cl)cs1 | -1 | 1 | -5 | 1 | -1 | 3
CCN(CC)C(=O)CC[C@H]1CC[C@]2(CCCN(Cc3nccn3C)C2)O1 | -1 | 0 | -2 | 0 | 1 | .
COc1ccc(-c2cccc3[nH]c4c(c23)CCN2C(=O)[C@H]3[C@H](C)ON(C)[C@H]3C[C@@H]42)cc1 | -1 | -2 | 3 | -3 | -1 | .
COc1ccc(-c2noc(-c3ccoc3C)n2)cc1 | 1.7* | 5 | 0 | 11* | 4.0* | 7.5*
SMILES | ssDAF-12 act | hcDAF-12 act | SMARCA2 act | hgDAF-12 ag | DAX1 inh-1 | DAX1 inh-2
CC(NCc1ccco1)C(=O)N1CCN(c2ccc(F)cc2)CC1 (stereo unspecified) | -1 | -1 | 7 | 5 | 0 | .
COc1ccc(C(=O)COC(=O)c2ccc(OC)c(OC)c2)cc1OC | -1 | -2 | -3 | 0 | -1 | 0
O=C(CSc1nccn1Cc1ccc(F)cc1)Nc1ccc(F)cc1F | -1 | -1 | -1 | -1 | -2 | 0
c1ccc2c(c1)NC1(CCCCC1)n1c-2nc2ccccc21 | -1 | 4 | 1 | 11* | 2 | 1
O=C(CSc1nnc(-c2cccs2)n1Cc1ccco1)Nc1ccc(OCc2ccccc2)cc1 | -1 | -1 | -2 | 2 | -1 | .
CCC(=O)c1ccc(OCC(=O)Nc2nc(C)cs2)cc1 | 0 | 1 | 3 | 12* | 2 | 3
Cc1cc(C)n2nc(C(=O)NCc3ccccc3)cc2n1 | -2 | -1 | 0 | 2 | 0 | 1
O=C(CSc1nc2ccc(Cl)cc2[nH]1)c1cccs1 | 1.0* | 5 | 3 | 5 | 1 | 1
Cc1cccnc1NC(=S)NC(=O)/C=C/c1ccccc1 | -1 | 1 | 5 | 12* | 1 | 2
O=C(Nc1ccc(N2CCOCC2)c(Cl)c1)c1ccco1 | 0 | 5 | 5 | 12* | 3.7* | 1
COc1ccc2oc(C(=O)NC(C)(C)C)c(C)c2c1 | -1 | 1 | 7 | 13* | 3 | 2
COc1ccc(C(=O)C[n+]2cc(Br)cc3ccccc32)cc1[N+](=O)[O-] | 1.0* | 5.9* | -2 | 2 | 0 | -1
COC(=O)N(C)c1nc2ccccc2s1 | -1 | -1 | 3 | 5 | 0 | 2
CC[C@@H](CCCc1ccc(OC)cc1)CCC(=O)N(c1ccccc1)c1ccccc1 | -2 | -1 | -5 | -1 | 0 | .
O=[N+]([O-])c1ccc(-c2cn3ccccc3n2)cc1 | 0 | 2 | 7 | 7 | 2 | .
Cc1nn(C)cc1NC(=O)C[C@H]1CC[C@H]2[C@@H](COc3ccc(NC(=O)Nc4ccccc4)cc3C(=O)N2C)O1 | 0 | 2 | -2 | 1 | 1 | .
Cc1cccc(N2Cc3ccc(Br)cc3C2)c1 | 0 | 6.5* | 3 | 6 | 1 | 4
CC(C)Oc1ccccc1/C=N/Nc1ccccc1[N+](=O)[O-] | -1 | 4 | 4 | 3 | -1 | -1
Clc1ccc(SCc2cn3ccccc3n2)cc1 | -1 | 2 | 7 | 12* | 1 | 2
CS(=O)(=O)NNC(=O)c1csc(Cc2c(Cl)sc3ccc(Cl)cc23)n1 | -1 | -1 | -5 | 1 | 0 | 4.6*
O=C(CSc1nnc2ccccn12)Nc1ccccc1Cl | -1 | 0 | -3 | 1 | -1 | -1
COc1cnn(-c2ccc(C)cc2)c(=O)c1Cl | -1 | 3 | 3 | 12* | 1 | 0
